HSF-1 act = HSF-1 activators, primary screen, NIH3T3-HGL cells, MG132 stress, luminescence, single point; NIH3T3-HGL HSF-1 luciferase reporter, 8 h; 100% = twice DMSO control signal; actives 1.7% (n = 300,000); activation, % at 9 µM; AID 504408, 2011;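 active means mean replicate activation of at least 50% with a set share of replicates each reaching 50%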;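 further: 0% = median of the neutral control wells and 100% = twice that signal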
NR0B1 inh = DAX1 (NR0B1) inhibitors, primary screen, cell-based, HEK293, Gal4-DAX1, luciferase luminescence. inhibition, % at 6.75 µM. Nuclear receptor subfamily 0 group B member 1 (Homo sapiens), P51843. AID 504766, 2011. actives 0.99% (n = 340,000). HEK293 Gal4-DAX1 luciferase reporter;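 active means inhibition above the mean over all tested compounds plus 3 SD, cut at about 4.2% in these data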;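 further: 0% = DAX1-transfected cells with DMSO and 100% = empty-vector control cells with DMSO; inhibition shows as a rise in luminescence from relieved DAX1 repression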
Target sequence (P51843 207-470 limits assumed): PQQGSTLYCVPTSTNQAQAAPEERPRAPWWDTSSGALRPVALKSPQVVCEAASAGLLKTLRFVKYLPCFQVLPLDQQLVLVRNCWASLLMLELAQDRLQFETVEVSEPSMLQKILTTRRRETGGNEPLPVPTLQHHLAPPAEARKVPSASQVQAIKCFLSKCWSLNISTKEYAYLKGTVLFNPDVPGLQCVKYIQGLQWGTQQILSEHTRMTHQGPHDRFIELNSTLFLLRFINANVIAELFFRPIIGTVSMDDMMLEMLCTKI
HSF1 inh = HSF1 inhibitors in luciferase reporter cells, primary screen, cell-based, NIH3T3, luminescence; AID 2098, 2009; activity change, negative = inhibition, % at 7.5 µM (by protocol); actives 0.77% (n = 300,000); NIH3T3-HGL HSE-luciferase, MG132-induced, luminescence 8 h; active compounds read low;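 active means more than half of replicate wells show activity change below -50%, luminescence cut by over half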;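 further: luciferase reports HSF-1 transcriptional activity via heat shock element; 0% = median of DMSO wells and -100% = zero luminescence signal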
AHR activator = AHR activators, primary screen, cell-based, luminescence, luciferase reporter, human; Aryl hydrocarbon receptor (Homo sapiens), P35869; AHR-responsive luciferase reporter cells; activation, % at 5 µM; actives 2.5% (n = 320,000); AID 2796, 2010; in the data active means activation above about 47%;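 further: 0% = vehicle wells and 100% = reference agonist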
FXN GAA850 act = FXN promoter activators, primary screen, cell-based, luciferase luminescence, HEK293 lucGAA850; activation, % at 6 µM; HEK293 lucGAA850 FXN promoter luciferase reporter, 24 h; percent of 10 µM SAHA response; AID 540364, 2011; actives 0.56% (n = 360,000);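 active means activation above the average of all compounds screened plus 3 SD, cutoff fixed separately per campaign, cut at about 7.5% in these data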;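 further: 0% = DMSO wells and 100% = 10 µM SAHA wells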
* marks the source's active call; other numbers are inactive results; / = no result given. Shown are actives, neighbours in structure and some others; about 5.4% of the full set was active somewhere.

SMILES | HSF-1 act | NR0B1 inh | HSF1 inh | AHR activator | FXN GAA850 act
CC(N)C(=O)NC(C(=O)NC(C)C(=O)Nc1cccc2ccccc12)C(C)C (centres undefined) | / | / | / | / | -4
O=C(N/N=C/c1cccnc1)c1cccc(Cl)c1 | 3 | 4 | 1 | 13 | 0
CC(C)c1ccc(C(=O)COC(=O)C(O)c2ccccc2)cc1 (centres undefined) | / | 1 | / | 1 | 2
O=C(N/N=C\c1cn[nH]c1-c1ccccc1)c1cccs1 | -80 | 4 | -74* | 30 | 3
O=C(O)c1ccccc1NCc1cccs1 | -1 | -2 | -8 | 0 | 1
CN1CCSc2ccc(C(=O)NCc3ccccc3)cc21 | 9 | -1 | 12 | 62* | 2
Cc1cccc(/C=C/c2nc3ccccc3c(=O)[nH]2)c1 | 3 | 0 | 14 | -4 | -2
COc1ncnc2c1ncn2CCCN(CCCc1ccccc1)CCCn1cnc2c(OC)ncnc21 | / | -1 | / | / | -1
Cn1cccc1C(=O)OCC(=O)Nc1sccc1C#N | -88 | 5.5* | -88 | 13 | 2
COc1cc(C(=O)N(C)C2CCCN(Cc3ccccc3F)C2)cc(OC)c1OC (centres undefined) | -81 | -1 | -77* | -1 | -2
Cc1ccc(Nc2nnc(SCc3cc(=O)n4ccsc4n3)s2)c(C)c1 | 1 | 2 | 2 | 48* | 5
NCC(c1ccc(Cl)cc1Cl)c1c[nH]c2ccccc12 (centres undefined) | -1 | -1 | 9 | 65* | -1
COc1cc(OC)c(OC)cc1/C=N/NC(=S)NCCN1CCOCC1 | -1 | -1 | -4 | 4 | -1
Cc1ccc([N+](=O)[O-])c(OCCN2CCCCCC2)c1 | 20 | 2 | -3 | 2 | 2
CSc1nc(O)c(N=Nc2ccc(F)cc2F)c(=O)[nH]1 | -40 | 1 | -33 | 2 | 2
CC(=O)c1cccc(NC(=O)C(C)N(C)CC(=O)Nc2ccc(Cl)cc2)c1 (centres undefined) | 7 | 0 | 0 | 3 | -1
CCCCc1nnc(NC(=O)C(C)Sc2nc(C)cc(=O)[nH]2)s1 (centres undefined) | 64* | 1 | 29 | -2 | 0
c1ccc2c(c1)ncn2Cc1nnc2sc(-c3ccc4c(c3)OCO4)nn12 | 16 | 0 | 5 | 50* | 0
COC(=O)C1=C[C@@H](C(=O)OC)[C@@H]2C3=C(C(=O)C2(C)C)[C@H](c2ccccc2)[C@@H]2C(=O)N(C)C(=O)[C@@H]2[C@@H]3C1 | -8 | -1 | -1 | -5 | 1
Cc1cc(Nc2cccc(C(F)(F)F)c2)n2nc(C)nc2n1 | 0 | 0 | 5 | 12 | 0
O=C(COC(=O)CCc1c[nH]c2ccccc12)Nc1ccc([N+](=O)[O-])cc1 | -7 | 5.2* | 5 | 2 | 1
Cc1ccc2nc(SCC(=O)c3c[nH]c4ccccc34)[nH]c2c1 | 15 | 0 | 14 | 46 | 2
CCCC(=O)NC(=S)Nc1nc(-c2ccc(OC)cc2)cs1 | 10 | 4.7* | -14 | 13 | 0
COC(=O)c1cc(S(=O)(=O)NCC(C)c2ccccc2)c[nH]1 (centres undefined) | / | 1 | / | / | -3
COc1cc(C(=O)NCc2nnc(SCC(=O)Nc3c(C)cc(C)cc3C)o2)cc(OC)c1OC | -1 | 0 | 0 | 0 | 0
SMILES | HSF-1 act | NR0B1 inh | HSF1 inh | AHR activator | FXN GAA850 act
CN1CCC(C)(C(=O)Nc2cccc(Oc3ccccc3)c2)C1 (centres undefined) | / | / | / | / | -1
O=C(NC(=S)Nc1cccc(Cl)c1Cl)C1CC1 | 12 | 1 | 4 | 52* | 5
Cc1cc(C)n(-c2cc(N3CCN(S(=O)(=O)c4ccc(C)c(C)c4)CC3)ccc2[N+](=O)[O-])n1 | 18 | 5.4* | 10 | 4 | -1
Cc1ccc2oc(=O)n(CC(=O)OCCC(C)C)c2c1 | -11 | 0 | 4 | 3 | 2
Cc1cc(NC(=O)Nc2ccc(Cl)c(Cl)c2)no1 | 18 | 2 | 1 | 14 | 1
Cc1[nH][nH]c(=O)c1C(c1ccccc1[N+](=O)[O-])C(C#N)C#N (centres undefined) | 10 | 1 | -2 | 29 | 0
CCc1nnc(SCC(=O)Nc2ccc3ccccc3c2)n1N | / | 0 | / | 10 | 1
CC(NC(=O)CCNC(=O)c1ccccc1Cl)c1ccc(-n2ccnc2)cc1 (centres undefined) | 3 | 1 | -3 | 11 | -1
C/C(N)=C(/C#N)C(=O)CSc1nnc(-c2ccc3c(c2)OCO3)o1 | 76* | 2 | 50 | 13 | 0
CCCCCCc1ccc(-c2ncc(N)cn2)cc1 | 51* | 1 | 28 | 7 | 4
Nc1nonc1C(=O)N/N=C/c1cc2c(cc1Br)OCO2 | -21 | 0 | -3 | 23 | 0
COc1ccc(N=CC2=C(O)c3ccccc3C2=O)c(OC)c1 | -78 | 2 | -73* | 54* | -3
COc1ccc(/C=C2\SC(=S)N(CCCC(=O)Nc3ccc(O)cc3)C2=O)cc1 | -38 | -2 | -20 | -6 | -15
CCN1CCN(c2ccc(S(=O)(=O)N3CCOCC3)cc2NC(=O)c2ccc(C(F)(F)F)cc2)CC1 | -10 | 5.9* | -7 | 2 | 1
Cc1ccc(S(C)(=O)=N/C=C2\C(=O)c3sccc3N(C)S2(=O)=O)cc1 (centres undefined) | -1 | 2 | 10 | 1 | 0
CCC1CCCCN1S(=O)(=O)c1ccc(NC(=O)c2nc(S(C)(=O)=O)ncc2Cl)cc1 (centres undefined) | -84 | 0 | -84* | -2 | -5
Cc1ccc(NC(=O)C(Nc2cccc(C)c2)c2ccccc2)cc1 (centres undefined) | 3 | 0 | 10 | 4 | -2
O=C(O)c1ccc(NCCC2=CCCCC2)c([N+](=O)[O-])c1 | -11 | 2 | -4 | 1 | 0
Cc1c(C(=O)NCc2ccccn2)oc2ccccc12 | 15 | 1 | 13 | 59* | 5
COC(=O)c1ccc(/C=C(\C#N)c2ccccn2)cc1 | 86* | 5.0* | 43 | 0 | 5
COC(=O)CCC(=O)Nc1ccc(S(=O)(=O)Nc2cc(OC)nc(OC)n2)cc1 | 12 | 1 | 0 | 74* | 1
C=CCOC(=O)C1C(=O)CC(C)(O)C(C(=O)OCC=C)C1c1ccc(N(C)C)cc1 (centres undefined) | 11 | 2 | -4 | 1 | 0
O=C(NN=C1CCCCC1)c1ccccc1-n1cccc1 | 9 | 0 | 2 | 48* | 1
O=C(CCC(=O)c1ccccc1)Nc1cccnc1 | 44 | 1 | -6 | 0 | 2
CCc1cc2c(SCC(=O)O)ncnc2s1 | -9 | 0 | -9 | 0 | 0

Bioassay records as filed in PubChem.
